Only some compounds are listed: those with a hit (about 21% of all), similar ones and a draw of the others.
CHX counter – affects cycloheximide protein synthesis inhibition readout, counter-screen. cell reporter, cycloheximide protein synthesis inhibition counterscreen. max response, %. hit rate 12% among 300,000; in the data active means max response mostly above about 13%, no sharp cut-off; inactive means mostly below about 14%; further: read at 38.3 µM for the half of the compounds with a filed dose; 0% is about no effect
Pf growth 48h – inhibits P. falciparum growth in the first generation, 48 h; P. falciparum luciferase growth in erythrocytes, 48 h; Potency, µM (highest dose often 28.7 µM), without a hit: at the highest dose activity change, negative = inhibition, usual class: inhibitors; hit rate 5.9% among 310,000; AID 504832; active means well fitted inhibition curve with a large enough effect; inconclusive means small, poorly fitted or top-dose-only effect, or another doubt; inactive means no such curve, though single readings can be large or run the other way; further: potency means the concentration at half of the fitted maximal effect; on the % scale 0 is the no-effect control and ±100 the full control effect
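Luciferase-expressing P. falciparum in infected erythrocytes (2% hematocrit, 0.1% parasitemia final) in RPMI 1640/0.5% Albumax were exposed to compound for 48 hours at 37 C, 5% CO2; growth read as luminescence.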
Pf growth 96h – P. falciparum growth inhibition at 96 hour, primary screen for plastid delayed-death inhibitors | P. falciparum luciferase reporter growth, 96 h | Potency, µM (series often up to 28.7 µM), without a hit: at the highest dose activity change, negative = inhibition, usual class: inhibitors | hit rate 6.9% among 320,000; active means well fitted inhibition curve with a large enough effect; inconclusive means small, poorly fitted or top-dose-only effect, or another doubt; inactive means no such curve, though single readings can be large or run the other way; further: potency means the concentration at half of the fitted maximal effect; on the % scale 0 is the no-effect control and ±100 the full control effect
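Erythrocytes infected with luciferase-expressing P. falciparum were dispensed at 2% hematocrit and 0.05% parasitemia (final), then incubated with compounds 96 hours at 37 C in 5% CO2. Luminescence after detection reagent addition reported growth.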
SARS PLP yeast – blocks SARS-CoV papain-like protease in a yeast assay | Potency, µM (top dose mostly 32.9 µM), inactives show at the highest dose activity, positive = growth rescue, usual class: activators | S. cerevisiae expressing SARS-CoV PLpro, growth rescue | hit rate 0.19% among 330,000; further: potency means the concentration at half of the fitted maximal effect; 0% is about no effect; nearly all actives have a fitted effect of over 55% in size
NS1 function inh – inhibitors of influenza NS1 protein function | hit rate 0.4% among 270,000 | Potency, µM (series often up to 46.1 µM), inactives show at the top dose activity, positive = more growth; further: potency means the concentration at half of the fitted maximal effect; actives are rising curves; nearly all actives have a fitted effect of over 50% in size
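Recovery from NS1-induced slow growth read by OD600 in budding yeast switched to galactose assay medium (pH 6.0, -URA) at 1:100 dilution. Compound 23 nl per well; the matching strain lacking NS1 serves as control.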
Shiga toxin inh – blocks Shiga toxin action in Vero cells; Vero cells, Shiga toxin protein synthesis inhibition reporter; AID 2315; inhibition, % at 38.7 µM; hit rate 9.2% among 290,000; in the data active means inhibition mostly above about 28%, no sharp cut-off; inactive means mostly below about 43%; further: 0% is about no effect
Starred values were filed as active, the others as inactive. Unless noted, the call rests on the fitted dose curve.

O=C(Nc1ccc(N2CCN(C(=O)c3ccccc3)CC2)cc1)c1cccs1 was read as CHX counter 4, Pf growth 48h -14%, Pf growth 96h 27%, SARS PLP yeast -3%, NS1 function inh -9% and Shiga toxin inh 30.
Screening O=C(CSc1nccc(=O)[nH]1)Nc1cccc2ccccc12 returned CHX counter -1, Pf growth 48h 14%, Pf growth 96h 5%, SARS PLP yeast 0%, NS1 function inh 0% and Shiga toxin inh -8.
N[C@@H](Cc1ccccc1)P(=O)(O)O was read as NS1 function inh -1%.
CC(=O)c1cccc2c(O)c(C3=Nc4ccccc4C3=O)[nH]c12 was read as CHX counter 48*, Pf growth 48h -39%, Pf growth 96h inconclusive, SARS PLP yeast -65%, NS1 function inh -36% and Shiga toxin inh 89*.
For Cc1cc(CNC(=O)C(C)n2nc(C)c([N+](=O)[O-])c2C)c2ccccc2n1 (stereo not given) the results were CHX counter -4, Pf growth 48h 51%, Pf growth 96h 81%, SARS PLP yeast 5% and Shiga toxin inh -23.
Screening c1ccc(CNc2ccc3ccccc3n2)nc1 returned CHX counter 30*, Pf growth 48h 208%, SARS PLP yeast -2%, NS1 function inh -54% and Shiga toxin inh 58.
Screening Cc1ccc(CN2CCN(Cc3cccn3-c3ccc(Cl)cn3)CC2CCO)o1 (stereo not given) returned CHX counter -2, Pf growth 48h inconclusive, Pf growth 96h 12µM*, SARS PLP yeast 4%, NS1 function inh -3% and Shiga toxin inh 1.
Nc1ccc(-c2cc3ccccc3oc2=O)cc1 was read as CHX counter -6, Pf growth 48h inconclusive, Pf growth 96h inconclusive, SARS PLP yeast -1%, NS1 function inh -9% and Shiga toxin inh -14.
c1coc(CSSCc2ccco2)c1 was read as Pf growth 48h inconclusive, Pf growth 96h -15% and SARS PLP yeast -6%.
Screening CCN(Cc1ccccc1)C(=O)CN1C(=O)c2ccccc2S1(=O)=O returned Pf growth 48h -10%, Pf growth 96h 3% and SARS PLP yeast -7%.
O=C(COc1ccc([N+](=O)[O-])cc1)NC(=O)NC1CCS(=O)(=O)C1 (stereo not given) was read as Pf growth 48h 0%, Pf growth 96h 27% and SARS PLP yeast -2%.
CC1CCC(NC(=O)CCNS(=O)(=O)c2ccc3c(c2)CCC(=O)N3)CC1 (stereo not given) was read as CHX counter -4, Pf growth 48h 4%, Pf growth 96h 8%, SARS PLP yeast 3%, NS1 function inh 6% and Shiga toxin inh -7.
`CCn1c(SCC(=O)Nc2ccccc2)nnc1-c1cccs1` gave CHX counter -2, Pf growth 48h -19%, Pf growth 96h 61%, SARS PLP yeast 0%, NS1 function inh 3% and Shiga toxin inh 1.
Screening NS(=O)(=O)c1ccc(N2N=C(c3ccccc3)CC2c2cccc(Cl)c2)cc1 (stereo not given) returned SARS PLP yeast -4%.
For Cc1cc(C(=O)COC(=O)c2n[nH]c3ccccc23)c(C)n1C the results were CHX counter 47*, Pf growth 48h 108%, Pf growth 96h -27%, SARS PLP yeast -2%, NS1 function inh -26% and Shiga toxin inh 62*.
CC(=O)c1c(C(C)=O)c(C)n(-c2cccc([N+](=O)[O-])c2)c1C was read as CHX counter -3, Pf growth 48h -4%, Pf growth 96h 9.3µM*, SARS PLP yeast 8%, NS1 function inh 2% and Shiga toxin inh -2.
O=C(CCN1C(=O)c2ccccc2C1=O)Oc1ccc2ccccc2c1 was read as CHX counter -7, Pf growth 48h 0%, Pf growth 96h 0%, SARS PLP yeast -6%, NS1 function inh -20% and Shiga toxin inh -10.
C/C(=N/NC(=O)CSc1nc2ccccc2s1)c1ccncc1 was read as CHX counter -1, Pf growth 48h -29%, Pf growth 96h 1%, SARS PLP yeast -2%, NS1 function inh -5% and Shiga toxin inh 9.
Screening O=C(Nc1nc(-c2ccccn2)cs1)c1cccc(-n2cnnn2)c1 returned CHX counter 15, Pf growth 48h 1.2µM*, Pf growth 96h 0.93µM*, SARS PLP yeast -1%, NS1 function inh -6% and Shiga toxin inh 27.
COc1ccc(C(=O)Sc2nncc3ccccc23)cc1 was read as CHX counter 20*, Pf growth 48h 36%, Pf growth 96h 34%, SARS PLP yeast -2% and Shiga toxin inh 37.
CC(C)n1cc(/C=C2/NC(=O)N(c3cccc(Cl)c3)C2=O)c2ccccc21 was read as CHX counter 1, Pf growth 48h 8.3µM*, Pf growth 96h 9.3µM*, SARS PLP yeast -21%, NS1 function inh 16% and Shiga toxin inh 16.
For O=C(/C=C/c1cn(CC(O)CN2CCOCC2)c2ccccc12)c1cccs1 (stereo not given) the results were CHX counter 19, Pf growth 48h 6.6µM*, Pf growth 96h inconclusive, SARS PLP yeast 0%, NS1 function inh -2% and Shiga toxin inh 64.
Screening Cc1cccc(NC(=O)CCNC(=O)c2ccccc2Cl)n1 returned CHX counter 6, Pf growth 48h 18%, Pf growth 96h 35%, SARS PLP yeast 1%, NS1 function inh 3% and Shiga toxin inh 0.
Screening Cn1c(=O)c2c(nc(N3CCN(Cc4ccccc4)CC3)n2CCCc2ccccc2)n(C)c1=O returned CHX counter 7, Pf growth 48h 3.7µM*, Pf growth 96h 6.6µM*, SARS PLP yeast 6%, NS1 function inh -40% and Shiga toxin inh 22.
Screening Cc1cc(O)c(CN2CCN(c3ccccc3)CC2)cc1C returned CHX counter -3, Pf growth 48h 1.5µM*, SARS PLP yeast 1%, NS1 function inh 1% and Shiga toxin inh -13.
Screening O=C(COc1ccccc1)OC(C(=O)c1ccccc1)c1ccccc1 (stereo not given) returned CHX counter -2, Pf growth 48h -6%, Pf growth 96h inconclusive, SARS PLP yeast -2%, NS1 function inh 2% and Shiga toxin inh -6.
`O=C(c1ccccc1)c1cc2ccc(O)cc2oc1=O` gave CHX counter 21*, Pf growth 48h 47%, Pf growth 96h 0.17µM*, SARS PLP yeast -19%, NS1 function inh -2% and Shiga toxin inh 36.
`CCCCn1c(=N)n(CCOc2ccc(C)cc2)c2ccccc21` gave CHX counter -6, Pf growth 48h 7.4µM*, Pf growth 96h 14%, SARS PLP yeast 1%, NS1 function inh -16% and Shiga toxin inh -7.
Cc1nc(-c2ccc(F)cc2)c(CC(=O)NCC(=O)Nc2ccc(F)c(F)c2)s1 was read as Pf growth 48h inconclusive, Pf growth 96h inconclusive and SARS PLP yeast -5%.
